A selection: hits, their analogues and other compounds. The true share with any hit is near 6.4%.
RORg inh = blocks mouse ROR gamma transcriptional activity; P51450; Drosophila S2 Gal4-RORgamma UAS-luciferase reporter, 20 h; Potency, µM (titrated, usually from 53.6 µM), without a hit: at the top dose activity change, negative = inhibition, actives largely listed as inhibitors; 310,000 tested, 5.4% active; also: nearly all actives have a fitted effect of over 60% in size
Target sequence (P51450 whole entry, looked up, the tested form may be a part): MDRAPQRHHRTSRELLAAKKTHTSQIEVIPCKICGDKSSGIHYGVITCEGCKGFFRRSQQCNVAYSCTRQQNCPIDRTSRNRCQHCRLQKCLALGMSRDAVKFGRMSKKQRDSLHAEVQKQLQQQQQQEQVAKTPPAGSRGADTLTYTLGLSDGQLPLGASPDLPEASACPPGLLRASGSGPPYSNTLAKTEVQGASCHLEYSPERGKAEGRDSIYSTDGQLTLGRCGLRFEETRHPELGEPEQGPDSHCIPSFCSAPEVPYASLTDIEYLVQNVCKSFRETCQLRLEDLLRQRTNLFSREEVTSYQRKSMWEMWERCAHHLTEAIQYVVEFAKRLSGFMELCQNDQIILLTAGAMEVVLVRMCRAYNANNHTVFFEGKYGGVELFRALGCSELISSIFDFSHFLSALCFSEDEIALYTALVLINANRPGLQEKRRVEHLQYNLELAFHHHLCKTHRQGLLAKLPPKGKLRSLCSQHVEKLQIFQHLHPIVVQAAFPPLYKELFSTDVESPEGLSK
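Drosophila Schneider cells stably carrying a metallothionein-driven Gal4 DBD–ROR gamma fusion and a UAS-Photinus luciferase reporter were exposed to compound for 1 hr, then induced with copper sulfate (700 uM final) for 20 hr at ambient temperature before luminescence reading.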
Luc counter = Kinase-Glo luciferase inhibition (counter-screen) | 200,000 tested, 0.28% active | Potency, µM (highest dose often 38.3 µM), inactives show top-dose activity change, negative = inhibition, usual class: inhibitors | Kinase-Glo luciferase, ATP luminescence, 8 min; also: nearly all actives have a fitted effect of over 60% in size
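Luminescence was the read-out, taken after 8-minute incubation at ambient temperature. Luciferase turned over luciferin with 10 uM ATP in imidazole pH 7.2 buffer containing KCl, MgCl2, Tween 20 and BSA.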
Gal4-VP16 FLuc = inhibits Gal4-VP16 luciferase reporter, ROR gamma counter-screen. 310,000 tested, 3.5% active. Potency, µM (doses to about 53.6 µM), for inactives: top-dose activity, negative = inhibition, hits mostly inhibitors. Drosophila S2 Gal4-VP16 UAS-luciferase, luminescence, 20 h;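 also: Gal4-VP16 expression switched on by copper sulfate through the metallothionein promoter; nearly all actives have a fitted effect of over 50% in size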
Starred values were filed as active, the others as inactive; ? = inconclusive; . = not tested or not shown; ! = not active in a repeat; [ ] = another dose, or the depositor's remark. Calls follow the shape of the dose curve; as a rule, active = well fitted curve in the direction sought with a large enough effect; inconclusive = small, poorly fitted or top-dose-only effect, or another doubt; inactive = no such curve, though single readings can be large; an effect the other way counts as inactive or inconclusive. % is scaled to controls: 0 for no effect and ±100 for the full control effect; potency is read from the fitted curve at half-maximal effect.

SMILES	RORg inh	Luc counter	Gal4-VP16 FLuc
O=c1n(Cc2cc3c(cc2Cl)OCO3)c(=O)n2n1CC[C@H]1/C(=N\OC[C@@H](O)COCc3ccco3)[C@H]3O[C@@H]3[C@@H](O)[C@@H]12	-11%[10 µM]	.	-8%[10 µM]
C=Cc1ccc(C=C)cc1	1%	.	9%
Cc1nc(/C(N)=N/OC(=O)c2c(-c3ccccc3Cl)noc2C)cs1	25%	.	-27%
CCOC(=O)N1CCN(C(=O)c2ccc3c(=O)n(-c4ccc(F)cc4)c(=S)[nH]c3c2)CC1	-11%	9%	-8%
C/C(=N\N=C\c1ccc(N(C)C)cc1)c1cccc([N+](=O)[O-])c1	-3%	-12%	-1%
Cc1ccc2nc3ccc(N4CCCC4)nn3c(=O)c2c1	-35%	-3%	-16%
COc1cc(C2c3c(oc4ccccc4c3=O)C(=O)N2c2nccs2)ccc1O (centres undefined)	-10%	.	16%
CC(C)=C(NC(=O)c1ccccc1)C(=O)Nc1cccc(C)c1	3%	.	-10%
CCOc1ccc(CSCCNC(=S)Nc2ccc(OC)cc2)cc1	2µM*	.	7.1µM*
CCC(C)(O)c1[nH]c2ccc(C#N)cc2c1C (centres undefined)	?	.	16%
CC(c1ccncn1)N(C)Cc1nc(-c2ccc(C(F)(F)F)cc2)no1 (centres undefined)	3.2µM*	8%	7.1µM*
Cc1ccccc1OCCn1cc(C(=S)N2CCN(C)CC2)c2ccccc21	13µM*	-1%	-15%
O=C(NC(=S)Nc1ccc(S(=O)(=O)Nc2ccccc2)cc1)C1CC1	3%	0%	-15%
Cc1nn(-c2ccccc2)c(C)c1C(=O)NCCc1ccccc1	-11%	.	-2%
Cc1cc(N=NC(=O)c2ccccc2)ccc1O	?	-3%	?
COc1ccc(-c2csc(Nc3ncccc3C)n2)cc1	?	?	6%
CC1(C)CC(=O)c2sc(NC(=O)CCS(=O)(=O)c3ccccc3)nc2C1	?	1%	5.6µM*
O=C(NC(=S)Nc1cc(C(F)(F)F)ccc1N1CCOCC1)c1sc2ccccc2c1Cl	2.2µM*	2%	4µM*
CCCOc1cccc(C2C(C(=O)c3ccc(C)o3)=C(O)C(=O)N2CCN2CCOCC2)c1 (centres undefined)	5%	.	3%
Cc1cccc(Nc2ncccc2C(=O)NCc2cccs2)c1C	-8%	-2%	11%
O=C(Nc1nc(-c2ccc(S(=O)(=O)N3CCOCC3)cc2)cs1)c1ccccc1	14%	3%	-10%
COc1cc(OC)c(C(=O)/C=C/c2ccccc2)c(O)c1O	?	.	10µM*
N#CC1=C(N)N=C(SCc2ccccc2)C(C(N)=O)C12CCCCC2 (centres undefined)	-90%	2%	?
COc1nc(Cl)cn(-c2ccc(C)cc2)c1=O	27%	12%	-2%
Fc1cccc(Cl)c1/C=N/Nc1ccccn1	?	-2%	-10%
SMILES	RORg inh	Luc counter	Gal4-VP16 FLuc
CCOc1ccc2nc(/N=C/c3c(C)[nH]n(-c4ccc(C)cc4)c3=O)sc2c1	?	7.9µM*	?
CCCOc1ccc(/C=N/Nc2cc(N3CCOCC3)ncn2)c(O)c1	?	.	18µM*
O=C(c1ccco1)N1N=C(c2cccs2)CC1c1cc([N+](=O)[O-])ccc1O (centres undefined)	1%	.	26%
CC(=O)OCC1OC(C#CCC2CCCCC2)C=CC1OC(C)=O (centres undefined)	?	.	-13%[10 µM]
Cc1ccc(CN2CCC(C(=O)Nc3cccc(-c4cccc(F)c4)c3)CC2)o1	-24%	.	10µM*
O=C(NCCCl)Nc1ccccc1OCCOc1ccccc1NC(=O)NCCCl	19%	.	0%
O=C(COC(=O)Cc1cccs1)NCc1ccc(F)cc1	-31%	.	1%
CN1CC(=O)N/C1=N/C(=O)Nc1cccc(Cl)c1	?	-16%	-19%
CCOc1ccc(-c2c(C(=O)N/N=C/c3ccc(O)cc3)nnn2-c2nonc2N)cc1	5%	.	-4%
CC1CCc2c(sc3nc(C(C)(C)C)nc(N4CCN(C(=O)CCl)CC4)c23)C1 (centres undefined)	13µM*	.	13µM*
COc1ccc(C(=O)NC2=NCCS2)cc1	-18%	.	-2%
O=C(CCN1C(=O)/C(=C/c2ccccc2Cl)SC1=S)NC1C=CS(=O)(=O)C1 (centres undefined)	?	.	-6%
O=C(CSc1nnnn1-c1ccc(F)cc1F)Nc1ccccc1F	?	.	-5%
CC12CC3(C)CC(C)(C1)CC(C(=O)NC(=S)N1CCOCC1)(C2)C3	0.89µM*	0%	?
Cc1ccc2nc(/C(C#N)=C\c3ccc([N+](=O)[O-])o3)[nH]c2c1	5.6µM*	-4%	3.2µM*
Cc1ccc(-n2nnnc2Sc2ccc(S(=O)(=O)NCCN(C)C)cc2[N+](=O)[O-])cc1	?	-5%	?
Nc1ccc(C(=O)N2N=C(c3ccccc3)CC2(O)C(F)(F)F)cc1 (centres undefined)	10µM*	.	-18%
COCC(=O)N/N=C/c1c(C)[nH]n(-c2ccccc2)c1=O	0.63µM*	.	?
Cc1ccc(Cn2c(=S)[nH]c3ccccc3c2=O)cc1	4µM*	.	6.3µM*
CC(C)C(NC(=O)C12CC3CC(CC(C3)C1)C2)C(=O)NC1=NCCS1 (centres undefined)	18µM*	0%	-4%
COc1cc(/C=C/C(=O)NCCn2c(C)cc3ccccc32)cc(OC)c1OC	40%	1%	-6%
CCNc1nc(NCC)nc(N(CC)C(N)=S)n1	5µM*	.	?
Cc1ccc(Nc2cc(C)nc3ncnn23)c(Cl)c1	?	-2%	?
NS(=O)(=O)c1ccc(CNc2ncnc3sccc23)cc1	-3%	.	3%
CC1C/C(=N\NC(=O)c2cccnc2)CC(C)(C)C1 (centres undefined)	-19%	2%	22%
SMILES	RORg inh	Luc counter	Gal4-VP16 FLuc
Cc1ccc(C(=O)Cn2c(C(=O)OCCO)cc3ccccc32)cc1	5%	.	-14%
COCCSc1ccccc1C(=O)N1CCN(Cc2ccccc2)CC1	12%	.	-13%
Cc1ccc(CNc2ccc3c(c2)ncn3C(C)C)cc1	5µM*	.	-7%
COc1ccc(-c2[nH]n(-c3ccc([N+](=O)[O-])cc3)c(=O)c2C=NCCN2CCNCC2)cc1	14µM*	?	?
O=C(CCn1cccn1)Nc1ccc(-c2ccno2)cc1	11%	.	-3%
CC(=O)Nc1ccc(C(=O)Nc2ccc3c(c2)OCO3)cc1	?	-8%	-5%
COc1cc(/C=N/NC(=S)NCCN2CCOCC2)cc(OC)c1O	?	-7%	?
O=C(NC(=S)Nc1ccccc1Cl)c1cncc(C#Cc2ccccc2)c1	-32%	.	-5%
CNc1sc(C(=O)c2ccccc2F)c(N)c1-c1nc2ccccc2s1	7.9µM*	-3%	13µM*
COc1ccc(C(=O)NCCn2cc(SCC(=O)NCc3ccco3)c3ccccc32)cc1	10µM*	1%	-23%
Cc1cc(C)nc(Sc2nc(Cl)nc(N(c3ccccc3)c3ccccc3)n2)n1	11µM*	21%	?
CC(=O)Nc1ccc(NC(=O)Cn2c(=O)n(-c3ccc(C)cc3)c(=O)c3oc4ccccc4c32)cc1	6%	1%	3%
O=C(NC1=NCCS1)C12CC3CC(CC(C3)C1)C2	7.1µM*	0%	22µM*
CC(C)N=c1scc(-c2cccs2)n1/N=C/c1ccc(O)c(O)c1O	?	-1%	?
